Measurements as given in PubChem BioAssay AID1159580 (chemical genetic matrix, 2015).
“And” between values parts separate entries of the source, which are not always exact repeats. Identical values can stand only once. About 2,000 (36%) of roughly 5,500 compounds were called active. About 18% were inconclusive and are not listed. No stated cut-off is given here; in the data, active means normalized growth mostly below about 0.91 (no sharp cut-off); inconclusive means no clear call, values can overlap the other calls; inactive means mostly above about 0.92. The list shows a part of the results.

Assay: chemical genetic growth profiling, strain panel (AID 1159580);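 further: tested at 20 µM; growth read once vehicle control cultures reached saturation at 30 °C; 1 = growth at the plate median or of vehicle wells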
Details: S. cerevisiae deletion strains, growth OD

Measured: normalized growth

CNCc1ccccc1
inactive: locus YAL013W, strain DEP1, stronger effect = lower value 0.994 | locus YAL021C, strain ccr4, stronger effect = lower value 1.01 | locus YAL026C, strain drs2, stronger effect = lower value 1.02 | locus YAL030W, strain snc1, stronger effect = lower value 1.02 | locus YBL061C, strain skt5, stronger effect = lower value 1.03 | locus YBR009C, strain hhf1, stronger effect = lower value 1.02 | locus YBR021W, strain FUR4, stronger effect = lower value 1.03 | locus YBR023C, strain chs3, stronger effect = lower value 1.03 | locus YBR171W, strain sec66, stronger effect = lower value 1.03 | locus YBR229C, strain ROT2, stronger effect = lower value 0.965 | locus YBR231C, strain swc5, stronger effect = lower value 1.01 | locus YBR279W, strain paf1, stronger effect = lower value 1.02 | locus YCL011C, strain gbp2, stronger effect = lower value 1.02 | locus YCL016C, strain dcc1, stronger effect = lower value 1.02 | locus YCL029C, strain bik1, stronger effect = lower value 0.984 | locus YCL061C, strain MRC1, stronger effect = lower value 1.01 | locus YCL069W, strain vba3, stronger effect = lower value 1.02 | locus YCR088W, strain abp1, stronger effect = lower value 1.03 | locus YDL005C, strain med2, stronger effect = lower value 1.02 | locus YDL035C, strain GPR1, stronger effect = lower value 1 | locus YDL040C, strain nat1, stronger effect = lower value 1 | locus YDL074C, strain BRE1, stronger effect = lower value 1.05 | locus YDL101C, strain DUN1, stronger effect = lower value 0.982 | locus YDL134C, strain PPH21, stronger effect = lower value 0.992 | locus YDL185W, strain tfp1, stronger effect = lower value 0.987 | locus YDL192W, strain arf1, stronger effect = lower value 0.997 | locus YDR001C, strain nth1, stronger effect = lower value 1.02 | locus YDR069C, strain doa4, stronger effect = lower value 1.01 | locus YDR101C, strain arx1, stronger effect = lower value 1.05 | locus YDR137W, strain rgp1, stronger effect = lower value 1.04 | locus YDR159W, strain sac3, stronger effect = lower value 1.05 | locus YDR162C, strain NBP2, stronger effect = lower value 0.957 | locus YDR195W, strain ref2 0.999 | locus YDR297W, strain sur2, stronger effect = lower value 1.02 | locus YDR318W, strain mcm21, stronger effect = lower value 0.965 | locus YDR334W, strain swr1, stronger effect = lower value 1.03 | locus YDR335W, strain msn5, stronger effect = lower value 1.02 | locus YDR388W, stronger effect = lower value 1.01 | locus YDR392W, strain spt3, stronger effect = lower value 1.01 | locus YDR502C, strain sam2, stronger effect = lower value 1 | locus YEL003W, strain gim4, stronger effect = lower value 1.02 | locus YEL037C, strain rad23, stronger effect = lower value 1.02 | locus YEL061C, strain CIN8 (second series), stronger effect = lower value 1.03 | locus YEL061C, strain CIN8, stronger effect = lower value 0.996 | locus YER015W, strain faa2, stronger effect = lower value 1.01 | locus YER016W, strain bim1, stronger effect = lower value 1.02 | locus YER110C, stronger effect = lower value 0.99 | locus YER111C, strain swi4, stronger effect = lower value 1.02 | locus YER155C, strain BEM2 (second series), stronger effect = lower value 1.02 | locus YER155C, strain BEM2, stronger effect = lower value 0.987 | locus YER167W, strain BCK2, stronger effect = lower value 0.988 | locus YFR010W, strain ubp6, stronger effect = lower value 1.04 | locus YGL078C, strain dbp3, stronger effect = lower value 0.999 | locus YGL086W, strain mad1, stronger effect = lower value 1.06 | locus YGL167C, strain pmr1, stronger effect = lower value 1.03 | locus YGL173C, strain kem1, stronger effect = lower value 1.03 | locus YGL227W, strain vid30, stronger effect = lower value 1.03 | locus YGL240W, strain doc1, stronger effect = lower value 1.01 | locus YGL248W, strain PDE1, stronger effect = lower value 0.984 | locus YGL253W, strain hxk2, stronger effect = lower value 1.03 | locus YGR078C, strain PAC10, stronger effect = lower value 0.981 | locus YGR135W, strain pre9, stronger effect = lower value 0.972 | locus YGR229C, strain SMI1, stronger effect = lower value 0.986 | locus YGR252W, strain gcn5, stronger effect = lower value 0.908 | locus YHR013C, strain ard1, stronger effect = lower value 1.03 | locus YHR027C, strain rpn1, stronger effect = lower value 1.04 | locus YHR030C, strain SLT2, stronger effect = lower value 1.01 and 0.986 | locus YHR079C, strain IRE1 (second series), stronger effect = lower value 0.989 | locus YHR079C, strain IRE1, stronger effect = lower value 0.975 | locus YHR094C, strain hxt1, stronger effect = lower value 0.978 | locus YHR129C, strain ARP1, stronger effect = lower value 1 | locus YHR142W, strain chs7, stronger effect = lower value 1.05 | locus YHR200W, strain rpn10, stronger effect = lower value 0.999 | locus YIL066C, strain RNR3, stronger effect = lower value 0.992 | locus YIL073C, strain SPO22, stronger effect = lower value 1.01 | locus YIL125W, strain kgd1, stronger effect = lower value 1 | locus YIR030C, strain dcg1, stronger effect = lower value 0.99 | locus YJL092W, strain hpr5, stronger effect = lower value 1.02 | locus YJL095W, strain BCK1 (second series), stronger effect = lower value 1.02 | locus YJL095W, strain BCK1, stronger effect = lower value 0.95 and 0.974 | locus YJL115W, strain asf1, stronger effect = lower value 1.03 | locus YJL129C, strain trk1, stronger effect = lower value 1.05 | locus YJL134W, strain LCB3, stronger effect = lower value 0.996 | locus YJL154C, strain vps35, stronger effect = lower value 1.03 | locus YJL164C, strain tpk1, stronger effect = lower value 1.01 | locus YJL166W, strain qcr8, stronger effect = lower value 1.02 | locus YJL168C, strain set2, stronger effect = lower value 0.991 | locus YJL187C, strain SWE1 (second series), stronger effect = lower value 0.977 | locus YJL187C, strain SWE1, stronger effect = lower value 1.03 | locus YJR043C, strain POL32, stronger effect = lower value 1
